Read-out in test [1]: Tumor necrosis factor receptor superfamily member 6 (Homo sapiens) (UniProt P25445)
Briefly: LTEA_HepaRG_FAS: Life Technologies and Expression Analysis (LTEA) Assay for Fas cell surface death receptor (FAS) using HepaRG (AID 2283447). The following applies: mRNA level, 48 h; actives raise or lower the signal. A digest of the protocol: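 Differentiated human HepaRG cells, pre-cultured 48 h, were exposed in duplicate for 48 h to 8-point half-log concentrations (top 100 uM, 0.5% DMSO) in serum-free induction medium; FAS mRNA measured by qRT-PCR, normalized to ACTB/GAPDH/POLR2A, bidirectional fit versus DMSO.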

Read-out in test [2]: Fatty acid synthase (Homo sapiens) (UniProt P49327)
Description: LTEA_HepaRG_FASN: Life Technologies and Expression Analysis (LTEA) Assay for Fatty Acid Synthase (FASN) using HepaRG (AID 2283448). The following applies: mRNA level, 48 h; actives raise or lower the signal. The method, boiled down: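 Transcript-level assay: HepaRG liver cells are treated for 48 h across an eight-point range topping at 100 uM, and FASN mRNA, normalized to three housekeeping genes, is compared with DMSO controls in both directions.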

Read-out in test [3]: Cyclin D2 (CCND2), CCND2 (gene 894)
Description: LTEA_HepaRG_CCND2: Life Technologies and Expression Analysis (LTEA) Assay for Cyclin D2 (CCND2) using HepaRG (AID 2283449).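 Also: CCND2 transcript measured by TaqMan qRT-PCR and normalised to three housekeeping genes.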 The following applies: mRNA level, 48 h; actives raise or lower the signal. The method, boiled down: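 Differentiated human HepaRG cells were exposed for 48 h in serum-free induction medium to eight half-log concentrations topping at 100 uM (0.5% DMSO vehicle). CCND2 mRNA was quantified by TaqMan qRT-PCR, normalised to ACTB, GAPDH and POLR2A, and fitted bidirectionally against DMSO.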

Read-out in test [4]: Cyclin Dependent Kinase Inhibitor 1A (CDKN1A), CDKN1A (gene 1026)
Description: LTEA_HepaRG_CDKN1A: Life Technologies and Expression Analysis (LTEA) Assay for Cyclin Dependent Kinase Inhibitor 1A (CDKN1A) using HepaRG (AID 2283450). The following applies: mRNA level, 48 h; actives raise or lower the signal. The method, boiled down: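 HepaRG, 48 h dosing, 8-pt half-log series from 100 uM top, 0.5% DMSO vehicle, duplicates. Readout: TaqMan qRT-PCR of CDKN1A transcript, housekeeping-normalized (ACTB, GAPDH, POLR2A). Up/down curve fit relative to DMSO.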

Read-out in test [5]: Cyclin D1 (CCND1), CCND1 (gene 595)
Briefly: LTEA_HepaRG_CCND1: Life Technologies and Expression Analysis (LTEA) Assay for Cyclin D1 (CCND1) using HepaRG (AID 2283451). The following applies: mRNA level, 48 h; actives raise or lower the signal. The method, boiled down: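 qRT-PCR (Fluidigm 96.96 array) read-out of transcript level, housekeeping-normalized (ACTB/GAPDH/POLR2A). HepaRG cells, 48 h chemical exposure, 8-point half-log series from 100 uM, 0.5% DMSO vehicle; gain or loss relative to DMSO baseline.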

Read-out in test [6]: catalase (CAT), CAT (gene 847)
Description: LTEA_HepaRG_CAT: Life Technologies and Expression Analysis (LTEA) Assay for catalase (CAT) using HepaRG (AID 2283452). The settings on record: mRNA level, 48 h; actives raise or lower the signal. The method, boiled down:
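Differentiated HepaRG cells in serum-free induction medium were dosed 48 h in duplicate, eight half-log concentrations from 100 uM in 0.5% DMSO. Transcript measured by TaqMan qRT-PCR, normalised to ACTB/GAPDH/POLR2A, fitted bidirectionally against DMSO.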

Read-out in test [7]: flavin-containing dimethylaniline monooxygenases 3 (FMO3), FMO3 (gene 2328)
Briefly: LTEA_HepaRG_FMO3: Life Technologies and Expression Analysis (LTEA) Assay for flavin-containing dimethylaniline monooxygenases 3 (FMO3) using HepaRG (AID 2283453). The settings on record: mRNA level, 48 h; actives raise or lower the signal. A digest of the protocol:
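HepaRG, 48 h exposure, 8-pt half-log series from 100 uM, 0.5% DMSO vehicle, duplicates; FMO3 transcript by Fluidigm TaqMan qRT-PCR, housekeeping-normalized; gain/loss fit vs DMSO.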

Read-out in test [8]: Cytochrome P450 (CYP1A1), CYP1A1 (gene 1543)
Description: LTEA_HepaRG_CYP1A1: Life Technologies and Expression Analysis (LTEA) Assay for Cytochrome P450 (CYP1A1) using HepaRG (AID 2283454). The following applies: mRNA level, 48 h; actives raise or lower the signal. The method, boiled down: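 qRT-PCR read-out: CYP1A1 transcript normalized to three housekeeping genes, fitted bidirectionally against 0.5% DMSO vehicle baseline. Human HepaRG cells, 48 h chemical exposure, 8-point half-log series topping at 100 uM.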

Read-out in test [9]: CFLAR gene, CFLAR (gene 8837)
Briefly: LTEA_HepaRG_CFLAR: Life Technologies and Expression Analysis (LTEA) Assay for CFLAR gene using HepaRG (AID 2283455). The following applies: mRNA level, 48 h; actives raise or lower the signal. The method, boiled down:
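HepaRG cells were plated for 48 h, switched to serum-free induction medium, then exposed in duplicate for 48 h to 8 concentrations (top 100 uM, half-log steps, 0.5% DMSO). CFLAR mRNA was measured by qRT-PCR, normalized to ACTB, GAPDH and POLR2A.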

Read-out in test [10]: Forkhead box O1 (FOXO1), FOXO1 (gene 2308)
Description: LTEA_HepaRG_FOXO1: Life Technologies and Expression Analysis (LTEA) Assay for Forkhead box O1 (FOXO1) using HepaRG (AID 2283456). The following applies: mRNA level, 48 h; actives raise or lower the signal. A digest of the protocol:
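Differentiated human HepaRG cells in serum-free induction medium were exposed in duplicate for 48 h to eight half-log concentrations (top 100 uM, 0.5% DMSO). FOXO1 mRNA was measured by TaqMan qRT-PCR, normalised to ACTB, GAPDH and POLR2A, and fitted bidirectionally against DMSO.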

Read-out in test [11]: growth arrest and DNA damage 45 (GADD45A), GADD45A (gene 1647)
Briefly: LTEA_HepaRG_GADD45A: Life Technologies and Expression Analysis (LTEA) Assay for growth arrest and DNA damage 45 (GADD45A) using HepaRG (AID 2283458). The following applies: mRNA level, 48 h; actives raise or lower the signal. The method, boiled down: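 Human HepaRG liver cells are treated in duplicate for 48 h with chemicals in 0.5% DMSO, highest concentration 100 uM. Expression is read by qRT-PCR and analyzed in both directions against vehicle.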

Read-out in test [12]: Forkhead box O3 (FOXO3), FOXO3 (gene 2309)
Description: LTEA_HepaRG_FOXO3: Life Technologies and Expression Analysis (LTEA) Assay for Forkhead box O3 (FOXO3) using HepaRG (AID 2283459). The settings on record: mRNA level, 48 h; actives raise or lower the signal. A digest of the protocol:
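Differentiated human HepaRG cells in serum-free induction medium were exposed in duplicate for 48 h to eight half-log concentrations up to 100 uM in 0.5% DMSO. FOXO3 mRNA was quantified by qRT-PCR, normalized to ACTB, GAPDH and POLR2A, with bidirectional fitting versus DMSO.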

Read-out in test [13]: ABC Transporter (ABCB1), ABCB1 (gene 5243)
Briefly: LTEA_HepaRG_ABCB1: Life Technologies and Expression Analysis (LTEA) Assay for ABC Transporter (ABCB1) using HepaRG (AID 2283460). The following applies: mRNA level, 48 h; actives raise or lower the signal. The method, boiled down:
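Differentiated human HepaRG cells, plated 48 h then switched to serum-free induction medium, were exposed in duplicate to eight half-log concentrations up to 100 uM in 0.5% DMSO for 48 h. ABCB1 mRNA was measured by TaqMan qRT-PCR, normalized to ACTB/GAPDH/POLR2A.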

Read-out in test [14]: growth arrest and DNA damage 45 (GADD45B), GADD45B (gene 4616)
Briefly: LTEA_HepaRG_GADD45B: Life Technologies and Expression Analysis (LTEA) Assay for growth arrest and DNA damage 45 (GADD45B) using HepaRG (AID 2283461). The settings on record: mRNA level, 48 h; actives raise or lower the signal. A digest of the protocol:
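qRT-PCR read-out (Fluidigm TaqMan, housekeeping-normalized) of mRNA change in human HepaRG cells after 48 h chemical exposure; 8-point curve, top 100 uM, half-log steps, 0.5% DMSO vehicle; gain or loss fitted relative to DMSO baseline.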

Read-out in test [15]: ABC Transporter (ABCC3), ABCC3 (gene 8714)
Briefly: LTEA_HepaRG_ABCC3: Life Technologies and Expression Analysis (LTEA) Assay for ABC Transporter (ABCC3) using HepaRG (AID 2283462). The settings on record: mRNA level, 48 h; actives raise or lower the signal. A digest of the protocol:
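qRT-PCR read-out of ABCC3 transcript, normalized to three housekeeping genes (ACTB, GAPDH, POLR2A), after 48 h chemical exposure of human HepaRG cells. Eight half-log concentrations, highest 100 uM, in 0.5% DMSO; gain or loss fitted relative to DMSO baseline.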

Read-out in test [16]: Broad substrate specificity ATP-binding cassette transporter ABCG2 (Homo sapiens) (UniProt Q9UNQ0)
Description: LTEA_HepaRG_ABCG2: Life Technologies and Expression Analysis (LTEA) Assay for ABC Transporter (ABCG2) using HepaRG (AID 2283465). The following applies: mRNA level, 48 h; actives raise or lower the signal. The method, boiled down:
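Differentiated HepaRG cells in serum-free induction medium were exposed for 48 h, in duplicate, to eight half-log concentrations up to 100 uM in 0.5% DMSO. ABCG2 mRNA was measured by TaqMan qRT-PCR, normalized to ACTB, GAPDH and POLR2A, and fitted bidirectionally versus DMSO.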

Read-out in test [17]: ATP-citrate lyase (ACLY), ACLY (gene 47)
Briefly: LTEA_HepaRG_ACLY: Life Technologies and Expression Analysis (LTEA) Assay for ATP-citrate lyase (ACLY) using HepaRG (AID 2283466). The settings on record: mRNA level, 48 h; actives raise or lower the signal. A digest of the protocol:
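Differentiated human HepaRG cells in serum-free induction medium exposed 48 h, in duplicate, to eight half-log concentrations from 100 uM top in 0.5% DMSO; ACLY mRNA measured by qRT-PCR, normalized to ACTB, GAPDH, POLR2A, fitted bidirectionally versus DMSO.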

Read-out in test [18]: ABC Transporter (ABCC2), ABCC2 (gene 1244)
Briefly: LTEA_HepaRG_ABCC2: Life Technologies and Expression Analysis (LTEA) Assay for ABC Transporter (ABCC2) using HepaRG (AID 2283464). The settings on record: mRNA level, 48 h; actives raise or lower the signal. A digest of the protocol: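 qRT-PCR (TaqMan, Fluidigm array) read-out of ABCC2 mRNA, normalized to three housekeeping genes. Differentiated HepaRG cells were treated 48 h in serum-free induction medium with 8-point half-log series from 100 uM in 0.5% DMSO; curves fitted bidirectionally relative to DMSO.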

Test [19] in a line: CEETOX_H295R_TESTO: CeeTox H295R High-throughput Steroidogenesis Assay for Testosterone (TESTO) (AID 2283457). The settings on record: actives raise or lower the signal. A digest of the protocol: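 Readout: testosterone quantified by HPLC-MS/MS (C18, ESI positive) after MTBE liquid-liquid extraction of culture medium. Cells were H295R, 48 h chemical exposure per OECD 456 with modifications. Gain or loss of signal fitted relative to DMSO.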

The source made the active and inactive calls. The calls were made as follows: active = hit-call score of the fitted dose curve at least 0.9, where 1 is the maximum; inactive = score below 0.9.

Broad substrate specificity ATP-binding cassette transporter ABCG2 (Homo sapiens), sequence (Q9UNQ0 whole entry, looked up): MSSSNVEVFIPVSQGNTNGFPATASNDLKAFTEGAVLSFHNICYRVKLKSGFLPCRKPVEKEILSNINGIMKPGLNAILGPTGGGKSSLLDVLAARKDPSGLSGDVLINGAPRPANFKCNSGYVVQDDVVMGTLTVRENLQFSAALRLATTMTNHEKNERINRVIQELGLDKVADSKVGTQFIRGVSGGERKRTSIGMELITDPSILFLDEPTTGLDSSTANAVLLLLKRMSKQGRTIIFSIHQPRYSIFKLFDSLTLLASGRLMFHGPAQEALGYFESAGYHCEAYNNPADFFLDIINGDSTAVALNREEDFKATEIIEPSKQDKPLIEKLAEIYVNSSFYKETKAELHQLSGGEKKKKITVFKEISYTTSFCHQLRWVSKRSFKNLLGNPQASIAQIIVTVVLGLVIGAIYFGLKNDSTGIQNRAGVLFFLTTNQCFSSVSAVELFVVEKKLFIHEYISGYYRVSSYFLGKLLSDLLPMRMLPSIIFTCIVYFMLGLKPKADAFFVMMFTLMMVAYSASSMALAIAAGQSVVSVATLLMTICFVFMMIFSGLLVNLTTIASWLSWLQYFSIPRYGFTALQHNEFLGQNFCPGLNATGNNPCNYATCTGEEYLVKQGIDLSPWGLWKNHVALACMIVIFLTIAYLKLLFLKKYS
Fatty acid synthase (Homo sapiens), sequence (P49327 whole entry, looked up): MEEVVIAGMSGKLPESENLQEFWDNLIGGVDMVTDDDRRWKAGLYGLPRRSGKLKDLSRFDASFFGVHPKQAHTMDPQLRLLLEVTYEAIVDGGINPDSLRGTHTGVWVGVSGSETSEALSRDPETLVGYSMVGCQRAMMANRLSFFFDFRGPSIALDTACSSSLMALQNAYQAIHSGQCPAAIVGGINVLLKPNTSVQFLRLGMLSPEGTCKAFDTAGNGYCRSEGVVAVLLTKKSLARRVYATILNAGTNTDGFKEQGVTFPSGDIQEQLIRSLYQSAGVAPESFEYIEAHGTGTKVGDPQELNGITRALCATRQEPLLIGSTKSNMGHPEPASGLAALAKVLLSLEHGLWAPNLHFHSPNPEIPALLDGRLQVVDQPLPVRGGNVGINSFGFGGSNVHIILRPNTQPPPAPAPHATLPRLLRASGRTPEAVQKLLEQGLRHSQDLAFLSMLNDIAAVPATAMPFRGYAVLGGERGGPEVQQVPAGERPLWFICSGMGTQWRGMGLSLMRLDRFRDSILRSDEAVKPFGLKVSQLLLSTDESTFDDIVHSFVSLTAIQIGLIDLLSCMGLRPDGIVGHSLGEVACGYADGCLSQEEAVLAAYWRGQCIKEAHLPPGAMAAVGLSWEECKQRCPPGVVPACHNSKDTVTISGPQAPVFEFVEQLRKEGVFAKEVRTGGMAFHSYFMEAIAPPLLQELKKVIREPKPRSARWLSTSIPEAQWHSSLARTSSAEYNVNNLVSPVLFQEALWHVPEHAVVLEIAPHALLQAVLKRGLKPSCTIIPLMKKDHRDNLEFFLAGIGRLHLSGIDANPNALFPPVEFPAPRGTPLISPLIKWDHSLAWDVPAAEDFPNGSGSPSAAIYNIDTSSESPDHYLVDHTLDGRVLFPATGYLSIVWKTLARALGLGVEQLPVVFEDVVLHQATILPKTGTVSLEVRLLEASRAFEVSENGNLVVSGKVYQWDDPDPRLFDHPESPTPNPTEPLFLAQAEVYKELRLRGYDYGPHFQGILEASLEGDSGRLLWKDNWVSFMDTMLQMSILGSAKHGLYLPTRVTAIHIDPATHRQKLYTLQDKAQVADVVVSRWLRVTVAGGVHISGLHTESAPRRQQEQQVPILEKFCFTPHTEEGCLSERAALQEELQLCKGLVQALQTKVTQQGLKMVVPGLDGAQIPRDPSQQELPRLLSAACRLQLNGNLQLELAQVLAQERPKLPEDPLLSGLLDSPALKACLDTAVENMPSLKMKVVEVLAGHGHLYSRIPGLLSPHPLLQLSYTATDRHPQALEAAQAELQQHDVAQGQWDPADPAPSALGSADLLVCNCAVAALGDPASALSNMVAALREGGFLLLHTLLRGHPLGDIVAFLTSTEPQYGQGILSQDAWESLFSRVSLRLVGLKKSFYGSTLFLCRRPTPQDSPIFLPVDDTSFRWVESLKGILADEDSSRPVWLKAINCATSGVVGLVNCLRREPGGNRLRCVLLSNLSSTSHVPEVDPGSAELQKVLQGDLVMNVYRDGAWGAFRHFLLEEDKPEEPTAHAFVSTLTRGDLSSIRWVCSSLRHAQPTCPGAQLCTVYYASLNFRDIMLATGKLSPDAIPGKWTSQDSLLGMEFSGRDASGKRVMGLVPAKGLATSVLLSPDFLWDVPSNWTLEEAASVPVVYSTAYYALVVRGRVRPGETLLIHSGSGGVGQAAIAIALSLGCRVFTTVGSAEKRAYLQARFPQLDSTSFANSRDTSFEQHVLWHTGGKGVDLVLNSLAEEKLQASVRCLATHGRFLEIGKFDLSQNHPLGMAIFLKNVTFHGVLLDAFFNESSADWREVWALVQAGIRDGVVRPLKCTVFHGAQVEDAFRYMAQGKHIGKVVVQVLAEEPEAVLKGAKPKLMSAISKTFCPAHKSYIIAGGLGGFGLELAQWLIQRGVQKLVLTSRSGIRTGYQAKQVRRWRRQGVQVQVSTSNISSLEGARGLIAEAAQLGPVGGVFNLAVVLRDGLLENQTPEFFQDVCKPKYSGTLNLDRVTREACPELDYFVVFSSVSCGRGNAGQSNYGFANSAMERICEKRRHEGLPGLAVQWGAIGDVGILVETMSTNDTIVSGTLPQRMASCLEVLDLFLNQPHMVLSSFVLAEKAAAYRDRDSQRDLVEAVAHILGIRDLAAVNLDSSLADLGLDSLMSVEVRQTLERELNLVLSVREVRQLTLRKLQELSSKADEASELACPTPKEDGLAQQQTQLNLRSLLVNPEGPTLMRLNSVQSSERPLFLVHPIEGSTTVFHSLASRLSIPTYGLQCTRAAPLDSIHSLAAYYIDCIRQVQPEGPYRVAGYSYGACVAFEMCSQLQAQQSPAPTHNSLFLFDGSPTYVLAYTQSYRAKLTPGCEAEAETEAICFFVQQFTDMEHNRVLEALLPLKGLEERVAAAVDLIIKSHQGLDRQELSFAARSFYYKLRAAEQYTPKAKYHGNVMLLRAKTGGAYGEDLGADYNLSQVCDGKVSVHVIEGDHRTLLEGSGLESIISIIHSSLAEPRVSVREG

Usually AC50 stands for the concentration at which the activity in the assay is half-maximal. For `CCCCCCCCCCC`, the molecule was classed as inactive in [1], in [2], in [3], in test [4], in [5] and in test [6]. The molecule was classed as inactive in test [7], in test [9], in [10], in test [11], in [12] and in [13]. The outcome in [14], in test [15], in test [16] and in test [17] was inactive. In test [8], the AC50 was 50000 nM (active).
Turning to `COCCOCCOC`, the AC50 was 382 nM (active) in test [1]; 1220 nM (active) in test [8]; 2220 nM (active) in test [10]; 998 nM (active) in test [11]; 9920 nM (active) in [12]; 2830 nM (active) in [13]. The AC50 in test [16] is 1370 nM (active). Moreover, the call in test [2], in test [3], in [4], in [5], in test [6] and in test [7] was inactive. Moreover, the result in test [14], in test [15], in [18] and in test [17] was inactive.
With `COc1ccc(C)cc1N`, the call in [1], in [2], in [3], in test [4], in test [5] and in test [6] was inactive. Also, the molecule was called inactive in [7], in test [8], in test [9], in test [10], in [19] and in test [11]. Further, the molecule was called inactive in test [12], in [13], in test [14], in test [15], in test [16] and in test [17].
Take `Cc1ccc2ncccc2c1`: the result in test [1], in test [2], in test [3], in [4], in [5] and in [6] was inactive. The result in test [7], in test [9], in test [10], in test [11], in test [12] and in [13] was inactive. In addition, the outcome in test [14], in test [15], in [16] and in test [17] was inactive. In test [8], the AC50 is 50000 nM (active).
